# Screening results: PubChem BioAssay, The Scripps Research Institute Molecular Screening Center
# ASK1 inh: inhibitors of human ASK1 kinase; inhibition, % at 7.44 µM; AlphaScreen MKK6 phosphorylation by ASK1, luminescence; hit rate 0.99% among 22,000; Q99683; in the data active = inhibition above about 35%;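 note: 0% = median of compound wells and 100% = no enzyme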
# ULK1 inh: inhibitors of human ULK1 kinase; O75385; inhibition, % at 5.96 µM; hit rate 1.9% among 30,000; AlphaScreen Atg13 phosphorylation by ULK1, luminescence; in the data active = inhibition above about 43%;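 note: 0% = median of compound wells and 100% = no enzyme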
# * hit, by the source's call; / = no result shown. The list is not random: actives were taken first. Their share in the collection is about 2.5%.
SMILES,ASK1 inh,ULK1 inh
Cc1ncn(-c2ccc(Nc3ncc(Br)c(-c4cnn(C)c4)n3)cc2)n1,-68,85*
c1ccc(CNc2cc(Nc3ccc(-n4ccnc4)cc3)ncn2)cc1,-4,6
Cn1cc(-c2ccc3cnc(Nc4ccc(-n5ccnc5)cc4)nc3c2)cn1,-4,88*
CC(C)Cc1nnc(-c2cc3ccccc3n2CC(=O)N2CCc3ccccc32)o1,/,9
CCCNc1cc(C)nc(-c2ccc(C(=O)NC3CC3)cc2)n1,4,0
CS(=O)(=O)Nc1cccc(-c2ccnc(Nc3cccc(S(N)(=O)=O)c3)n2)c1,-1,26
Cn1c(-c2ccc3c(c2)OCO3)cnc1NCc1cccc(F)c1,/,-4
CS(=O)(=O)Nc1ccc(-c2ccnc(Nc3cccc(S(N)(=O)=O)c3)n2)cc1,-20,58*
COc1cc(Nc2cc(Nc3cccc(N(C)C)c3)ncn2)cc(OC)c1OC,22,11
CC(=O)Nc1ccc(-c2cc(NC(=O)C(O)c3ccc(Cl)cc3)cc3cn[nH]c23)cc1 (centres undefined),-14,-47
Cc1ncn(-c2ccc(Nc3ncc(C)c(Nc4ccccc4C(N)=O)n3)cc2)n1,1,72*
Cc1cc(NCc2ccccc2)nc(NC2CCC(O)CC2)n1 (centres undefined),-14,0
Cc1cnc(Nc2ccccc2)nc1NCCOc1ccccc1,3,15
CC(C)n1c(-c2ccc(C(=O)N3CCN(C)CC3)cc2)nc2c(Nc3ccc(N4CCOCC4)cc3)ncnc21,-9,4
CNC(=O)c1cc(N2CCOCC2)ccc1Nc1cc(Nc2ccc3c(c2)CC(=O)N3)ncc1C(F)(F)F,0,82*
Cc1cnc(Nc2ncccn2)nc1NC1CC1,-22,16
COc1ccc(Nc2nccc(-c3cc(C#N)cc(N4CCOCC4)c3)n2)cc1,30,4
C[C@@H](N)c1nc(-c2ccncc2)n[nH]1,3,-11
N#Cc1cc(-c2ccnc(Nc3ccc(-c4nn[nH]n4)cc3)n2)ccc1N1CCC(O)CC1,-31,75*
CCCNc1ccnc(Nc2cccc(N(C)C)c2)n1,22,13
CNC(=O)c1ccccc1Nc1cc(Nc2ccc(N3CCOCC3)cc2F)ncc1C(F)(F)F,-1,89*
CC(C)(C)OC(=O)N1CCN(c2c(Cl)cccc2NC(=O)c2ccc(Br)o2)CC1,9,-3
FC(F)(F)c1ccc(Cn2cnc3c(NC4CC4)nc(Nc4ccc(N5CCOCC5)cc4)nc32)cc1,21,-11
CC(=O)N[C@@H](Cc1cccc(C)c1)c1nc2ncc(-c3ccncc3)cc2[nH]1,6,4
CCN(CC)c1nc(Nc2ccccc2)nc(N2CCN(Cc3ccc4c(c3)OCO4)CC2)n1,13,-7
SMILES,ASK1 inh,ULK1 inh
CNC(=O)c1ccccc1Nc1cc(Nc2ccc(C(=O)NC[C@H](O)C(=O)N(C)C)cc2OC)ncc1C(F)(F)F,6,89*
Cc1ncn(-c2ccc(Nc3ncc4cccc(-c5ccccc5)c4n3)cc2)n1,-74,12
Nc1nccc(Nc2ccnc(Nc3ccc(N4CCOCC4)cc3)c2)n1,17,43*
CCN(CC)C(=O)C1CCCN(c2ncc(C(=O)Nc3ccc(N4CCOCC4)cc3)s2)C1 (centres undefined),-15,49*
Cc1nn(C)c(C)c1-c1ccc(C(=O)Nc2ccc(N3CCOCC3)cc2)s1,4,23
Nc1cc(Nc2ccccc2CO)c(C(F)(F)F)cn1,9,56*
Oc1ccc(-c2cn3c4ccccc4n(CCN4CCOCC4)c3n2)cc1,/,-2
O=C1CCCN1CCn1cnc2c(Nc3ccc4c(c3)OCO4)nc(NCCN3CCOCC3)nc21,-1,0
CC(C)n1c(-c2ccc(C(N)=O)cc2)nc2c(NCCCN3CCCC3=O)ncnc21,13,8
COc1cc2nc(Nc3ccc(N4CCOCC4)cc3)nc(NCCc3ccc(O)cc3)c2cc1OC,23,-9
COc1cc2nc(-c3c(C)noc3C)nc(Nc3ccc(N4CCOCC4)cc3)c2cc1OC,8,-4
COc1cc2nc(Nc3cccc(N(C)C)c3)nc(NCCOc3ccccc3)c2cc1OC,40*,-32
CCCNC(=O)c1cccc(Nc2cnccn2)n1,8,6
Cc1[nH]cnc1CN1CCc2c(c3ccccc3n2C)C1=O,/,78*
O=C(NCCN1CCOCC1)c1ccc2nc(Nc3ccccc3)sc2c1,-11,-9
c1cc(-n2cnc(N3CCOCC3)n2)ccc1Nc1cc2cc(-c3cn[nH]c3)ccc2cn1,-6,87*
CC(C)C[C@H](O)C(=O)N1CCC(Nc2ccc3[nH]ncc3c2)CC1,-38,53*
CNC(=O)CN(c1ccccc1C)S(=O)(=O)c1ccccc1,/,0
Cc1ncn(-c2ccc(Nc3ncc4cccc(-c5cnn(CC6CC6)c5)c4n3)cc2)n1,3,64*
Cc1cc(Nc2ccc(N3CCOCC3)cc2)nc(Nc2ccncc2)n1,21,5
CNC(=O)c1cc(F)c(F)cc1Nc1cc(Nc2ccc3c(c2)CC(=O)N3)ncc1C(F)(F)F,9,30
O=C(NC1CC1)c1cnc(Nc2ncccn2)s1,-2,44*
O=C1CCCN1CCCNc1nc(Nc2ccccc2)c2[nH]cnc2n1,19,4
Cn1cc(-c2cccc3cnc(NC4CCN(C(=O)N5CCCC5)C4)nc23)cn1 (centres undefined),12,33
Cc1cc(N)nc(-c2ccc(C(=O)NC3CC3)cc2)n1,3,56*
SMILES,ASK1 inh,ULK1 inh
c1cn(-c2ccc(Nc3cc(Nc4ccc(N5CCOCC5)cc4)ncn3)cc2)cn1,3,-7
C[n+]1c2cc(N)ccc2cc2ccc(N)cc21,/,71*
CNC(=O)c1ccccc1Nc1cc(Nc2ncccc2C)ncc1C(F)(F)F,-3,62*
CN(C)CC#Cc1ccc2c(c1)CC(c1nc3ccc(-c4ccnc(N)n4)cc3[nH]1)CO2 (centres undefined),11,2
Cc1ccc(-c2ncn(-c3ccc(Nc4ncc5ccc(-c6cnn(C)c6)nc5n4)cc3)n2)cn1,11,6
CCCNc1nc(NCCCN2CCCC2=O)nc2c1ncn2CCN1CCCC1=O,0,4
Cc1c(-c2cnn(C)c2)ccc2cnc(Nc3ccc(-n4cnc(N5CCOCC5)n4)cc3)nc12,-66,60*
COc1cc(N2CCOCC2)ccc1Nc1cc(Nc2ccccc2-c2ncco2)c(C(F)(F)F)cn1,20,31
CC(=O)c1cccc(-c2nc(Nc3ccc(Oc4ccccc4)cc3)c3ncn(Cc4ccc(C(F)(F)F)cc4)c3n2)c1,-13,-5
O=C(O)c1ccc(OCCN2CCCCC2)cc1,/,-7
Oc1ccc(CCNc2nc(Nc3ccccc3)nc3c2ncn3-c2ccccc2)cc1,16,-33
FC(F)(F)Oc1ccc(-c2cnc(NCCCn3ccnc3)nc2)cc1,/,1
O=C(NC1CC1)c1ccc(-c2nc(NCCCN3CCCC3=O)c3ncn(-c4ccccc4)c3n2)cc1,-10,-15
CCCNc1nc(N2CCC(N3CCOCC3)CC2)nc2c1ncn2-c1ccccc1,4,0
CC(C)N(CCNC(=O)c1cnc(N2CCc3ccccc3C2)s1)C(C)C,-9,0
CC(C)n1cnc2c(Nc3ccccc3)nc(Cl)nc21,-3,30
